Compound activity: PubChem, The Scripps Research Institute Molecular Screening Center
MOR-DOR inv ag: inverse agonist of human OPRM1-OPRD1 heterodimerization; AID 504357; 340,000 compounds, 0.21% hits; inhibition, % at 9.3 µM; cell-based MOR-DOR heterodimer luminescence, inverse agonism; in the data active = inhibition above about 22%, passing the limit was not always enough
MOR-DOR ag: agonists of human mu-delta opioid receptor heterodimerization. cells, OPRM1-OPRD1 heterodimerization, luminescence. activation, % at 9.3 µM. 340,000 compounds, 0.3% hits; in the data active = activation above about 18%
HTR5A inv ctr: HTR5A inverse agonism, opioid heterodimer counter-screen | P47898 | AID 504634 | inhibition, % at 9.3 µM | HTR5A cell line, luminescence | 340,000 compounds, 0.083% hits; in the data active = inhibition mostly above about 23%, no sharp cut-off; inactive = mostly below about 18%
Target sequence (P47898 whole entry, looked up): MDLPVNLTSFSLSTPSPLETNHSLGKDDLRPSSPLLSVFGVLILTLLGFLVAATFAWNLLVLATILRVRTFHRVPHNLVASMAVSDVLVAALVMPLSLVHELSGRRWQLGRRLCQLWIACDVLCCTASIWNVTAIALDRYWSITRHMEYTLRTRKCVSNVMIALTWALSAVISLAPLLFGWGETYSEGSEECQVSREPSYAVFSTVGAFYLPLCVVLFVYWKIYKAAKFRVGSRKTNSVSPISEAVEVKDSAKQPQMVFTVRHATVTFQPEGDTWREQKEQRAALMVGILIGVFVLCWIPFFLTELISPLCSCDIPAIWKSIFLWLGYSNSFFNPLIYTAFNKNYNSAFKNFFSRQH
HTR5A ag ctr: activates human HTR5A in OPRM1-OPRD1 agonist counter-screen | AID 504692 | HTR5A agonist assay, luminescence, cell-based | activation, % at 9.3 µM | 340,000 compounds, 0.61% hits; in the data active = activation mostly above about 9.5%, no sharp cut-off; inactive = mostly below about 7.6%
Each line names hits and unclear results; the compound was inactive in the other large screens. A selection: hits, their analogues and other compounds. The true share with any hit is near 1.1%.

Cc1ccc(-c2nnc(SCC(=O)Nc3cccc(C(=O)N4CCOCC4)c3)n2C)cc1	none
O=C(COC(=O)CCN1C(=O)c2ccccc2C1=O)Nc1ccccc1[N+](=O)[O-]	HTR5A ag ctr 10.6
O=C(C=Cc1cccs1)c1ccccc1	none
Cc1nc2c(=O)n(C)c(=O)n(C)c2nc1Cl	none
C#CCNC(=O)C1=C[C@@H](c2ccc3c(c2)OCO3)[C@H](CCCO)[C@@H](OCC)O1	HTR5A ag ctr 11.4
COCCn1c(N)c(C(=O)NCC2CCCO2)c2nc3ccccc3nc21 (stereo not given)	none
CCN(CC(=O)Nc1ccc(NC(C)=O)cc1)C(=O)c1cc2c(s1)CCCCC2	none
CCn1c(=O)cc(SCC(=O)N2CCN(c3ccccc3F)CC2)c2ccccc21	HTR5A ag ctr 12.6
COC1Cc2ccccc2N(C(=O)N2CCN(CCO)CC2)c2ccccc21 (stereo not given)	HTR5A ag ctr 13.8
CC(=O)Nc1ccc(-c2csc(Nc3ccc(Cl)cn3)n2)cc1	HTR5A ag ctr 10.9
Cc1ccc(S(=O)(=O)/N=c2\ccc(Cl)cn2C(F)F)cc1	none
CC(c1ccccc1)C1CC(=O)N(c2ccccc2)C1=O (stereo not given)	MOR-DOR inv ag 35.4, HTR5A inv ctr 36.1
CS(=O)(=O)NCCSc1cc(C(F)(F)F)nc2ccccc12	HTR5A ag ctr 11.8
COc1ccccc1NS(=O)(=O)c1cccc(C(=O)N2CCN(Cc3ccc4c(c3)OCO4)CC2)c1	none
CCOC(=O)C1=C(O)/C(=C/c2ccc(CNC(=O)C(=O)Nc3ccc(C)cc3)o2)N=C1C	HTR5A ag ctr 14.2
COc1ccccc1OCCC(=O)OCC(=O)Nc1ccc2c(c1)OCCO2	HTR5A ag ctr 8.6
CCN1CCN(c2ccc(NC(=O)c3ccc(Br)o3)cc2)CC1	none
O=C(c1ccc2c(c1)OCO2)C1CCCN(Cc2ccccc2OC(F)F)C1 (stereo not given)	HTR5A ag ctr 12.5
COc1ccc(CN2c3c(Br)cccc3C(=O)CS2(=O)=O)cc1	HTR5A inv ctr 17.4
CCN1C(=O)N(S(=O)(=O)c2ccc(C)cc2)[C@@H](c2ccccc2)C(C(=O)OC)=C1C	none
O=C(Cc1ccc([N+](=O)[O-])cc1)OCc1c(F)cccc1Cl	none
CCOc1c(Cl)cc(CNCC(O)c2ccccc2)cc1OC (stereo not given)	none
COc1cccc(CNCCc2c[nH]c3ccccc23)c1OCc1ccc(F)cc1	none
COc1ccc(CNC(=S)Nc2ccc3nc(N4CCN(C)CC4)cc(C)c3c2)cc1	none
CC(C)Oc1ccc(CNC(=O)Cn2ccc3cc(S(=O)(=O)N4CCCC4)ccc32)cc1	HTR5A ag ctr 8.3
Cc1ccc(NC(=O)COc2cccc(C)c2C)cc1S(=O)(=O)N1CCCCCC1	HTR5A ag ctr 11.2
CCOC1Cc2ccccc2N(C(N)=O)c2ccccc21 (stereo not given)	none
O=C(O)c1cccc(N/N=C(\N=Nc2ccccc2)c2ccccc2)c1	none
CN(Cc1ccc(OC(F)F)cc1)C(=O)c1cccc(S(=O)(=O)N2CCN(Cc3ccccc3)CC2)c1	none
CCCC1CCC(=NNS(=O)(=O)c2ccc(C)c([N+](=O)[O-])c2)CC1 (stereo not given)	HTR5A ag ctr 13.2
COc1ccc(C=NNc2nc3ccccc3s2)cc1	none
O=C(O)c1ccc(N=N/C(=N\Nc2ccc(C(=O)O)cc2)c2ccccc2)cc1	MOR-DOR inv ag 30.7, HTR5A inv ctr 35.3
Cc1ccc(NS(=O)(=O)c2cccc(C(=O)NC3CCN(Cc4ccccc4)CC3)c2)cc1	none
Cn1c(SCC(=O)c2ccccc2)nc2cccnc21	HTR5A ag ctr 9.7
C/C(O)=C(/C#N)c1nc2ccccc2[nH]1	none
Cc1nc(=O)c(-c2ccccc2)c(C)n1-c1ccccc1	none
Cc1ccc(-c2noc(CCCC(=O)N3CCOCC3)n2)cc1	none
Cc1cc(OCC(=O)Nc2ccncc2)cc(C)c1Br	HTR5A ag ctr 12.6
CCOC(=O)C(Cc1ccccc1)NC(C)=O (stereo not given)	HTR5A ag ctr 12.2
CC(=O)NC(Cc1ccccc1)C(C)=O (stereo not given)	none
O=C(NCc1ccccc1Cl)c1ccc[nH]1	HTR5A ag ctr 12.7
CS(=O)(=O)NCCSCc1ccccc1	none
Cc1c(NC(=O)c2ccc3c(c2)C(=O)N(CC2CCCO2)C3=O)cccc1C(=O)O (stereo not given)	HTR5A ag ctr 10.4
O=C(NCCCN1CCCCC1)c1ccc(CS(=O)c2ccc(Cl)cc2)o1 (stereo not given)	none
CC1(C)CC(NC(=O)c2cccc(S(=O)(=O)N(Cc3ccccc3)c3ccccc3)c2)CC(C)(C)N1	none
CCOC(=O)COc1cc2oc(=O)cc(C)c2cc1[N+](=O)[O-]	none
O=[n+]1cc(-c2ccccc2)n([O-])c2c1CCCCC2	HTR5A ag ctr 11.3
C/C(=N\NS(=O)(=O)c1ccc(Br)cc1)c1ccc2c(c1)OCO2	none
COc1cc(OC)c(C2SCCN2S(=O)(=O)c2ccc(F)cc2)cc1OC (stereo not given)	none
Cn1ncc2c(O/N=C(\N)c3ccc(C(C)(C)C)cc3)ncnc21	MOR-DOR ag 181.7, HTR5A ag ctr 68.3
O=C(COC(=O)CNC(=O)c1sc2ccccc2c1Cl)NC1CCS(=O)(=O)C1 (stereo not given)	none
C=CCn1c(SCc2cc(C(C)=O)ccc2OCC)nc2ccccc2c1=O	none
COc1ccc(CNC(=O)CN2C(=O)CCSc3ccc(S(=O)(=O)N4CCCC4)cc32)cc1	none
CC(=O)Nc1ccc(-n2c(C)nc(=O)c(-c3ccccc3)c2C)cc1	HTR5A ag ctr 10.4
Cc1ccc(S(C)=O)cc1-n1c(=O)n(Cc2ccccc2)c(=O)c2[nH]cnc21 (stereo not given)	MOR-DOR inv ag 69.2, HTR5A inv ctr 54.5
O=C(COc1ccc(Cl)cc1Br)Nc1cccc(S(=O)(=O)N2CCCC2)c1	HTR5A ag ctr 13.7
CC(C)n1c(N2CCN(C(=O)NCc3ccccc3)CC2)nc2ccccc21	HTR5A ag ctr 10.4
O=C1CCc2cc(S(=O)(=O)N3CCN(c4cccc(C(F)(F)F)c4)CC3)ccc2N1	MOR-DOR ag 24.7, HTR5A ag ctr 13.4
C=CCNC(=S)N1CCN(S(=O)(=O)c2ccc(C)cc2)CC1	HTR5A ag ctr 12.4
COc1ccc2nc(C)cc(N/N=C/c3cccc(OC)c3O)c2c1	none
N#CCCN(C(=O)COC(=O)CCc1nc2ccccc2c(=O)[nH]1)c1ccc(F)cc1	HTR5A ag ctr 10.5
N#Cc1c(-c2ccccc2)cc(-c2ccccc2)nc1SCc1nnc(-c2ccccc2)o1	HTR5A ag ctr 12.6
CCOC(=O)C1=C(COC(=O)c2ccc([N+](=O)[O-])o2)NC(=O)NC1C (stereo not given)	none
O=C(NC(C(=O)O)c1ccccc1)c1ccc(S(=O)(=O)N2CCOCC2)cc1 (stereo not given)	HTR5A ag ctr 12.0
Cc1c(Cl)cccc1NC(=O)c1cccc(NC(=O)CCC(=O)O)c1	HTR5A ag ctr 12.0
CCOC(=O)N1CCC(NC(=O)CSCc2nc(-c3ccc(OC)cc3)oc2C)CC1	HTR5A ag ctr 11.2
COc1cc(S(=O)(=O)NCc2cccnc2)c(OC)cc1Br	HTR5A ag ctr 10.0
